AHR activator = activates the human aryl hydrocarbon receptor. activation, % at 5 µM. AHR-responsive luciferase reporter cells, luminescence. hit rate 2.5% among 320,000; in the data active = activation above about 47%;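 also: 0% = vehicle wells and 100% = reference agonist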
HSF1 activator = increases HSF-1 driven luciferase reporter signal | NIH3T3-HGL HSF-1 luciferase reporter, MG132, 8 h; 100% = twice DMSO control signal | activation, % at 9 µM | hit rate 1.7% among 300,000 | AID 504408;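 active = mean replicate activation of at least 50% with a set share of replicates each reaching 50%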;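 also: 0% = median of the neutral control wells and 100% = twice that signal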
HSF1 inh = HSF1 inhibition; NIH3T3-HGL HSE-luciferase, MG132-induced, luminescence 8 h; stronger effect = lower value; activity change, negative = inhibition, % at 7.5 µM (by protocol); hit rate 0.77% among 300,000; AID 2098;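 active = more than half of replicate wells show activity change below -50%, luminescence cut by over half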;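 also: luciferase reports HSF-1 transcriptional activity via heat shock element; 0% = median of DMSO wells and -100% = zero luminescence signal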
GAA850 FXN act = activators of GAA850 frataxin (FXN) promoter; HEK293 lucGAA850 FXN promoter luciferase reporter, 24 h; percent of 10 µM SAHA response; activation, % at 6 µM; hit rate 0.56% among 360,000; AID 540364;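 active = activation above the average of all compounds screened plus 3 SD, cutoff fixed separately per campaign, cut at about 7.5% in these data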;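 also: 0% = DMSO wells and 100% = 10 µM SAHA wells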
NR0B1 inh = inhibitors of human orphan nuclear receptor DAX1 (NR0B1). P51843. HEK293 Gal4-DAX1 luciferase reporter, luminescence. inhibition, % at 6.75 µM. hit rate 0.99% among 340,000. AID 504766;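 active = inhibition above the mean over all tested compounds plus 3 SD, cut at about 4.2% in these data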;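 also: 0% = DAX1-transfected cells with DMSO and 100% = empty-vector control cells with DMSO; inhibition shows as a rise in luminescence from relieved DAX1 repression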
Target sequence (P51843 207-470 limits assumed): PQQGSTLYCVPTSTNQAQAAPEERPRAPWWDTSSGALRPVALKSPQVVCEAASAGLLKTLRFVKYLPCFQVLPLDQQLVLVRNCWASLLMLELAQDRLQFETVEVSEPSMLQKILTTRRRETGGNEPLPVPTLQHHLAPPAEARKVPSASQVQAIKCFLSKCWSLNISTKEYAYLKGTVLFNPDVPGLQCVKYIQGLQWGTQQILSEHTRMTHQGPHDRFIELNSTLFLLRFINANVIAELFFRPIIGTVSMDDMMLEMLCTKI
* hit, by the source's call; u = inconclusive; x = no result shown. Most compounds without a hit are left out; they make up all but 5.4% or so of the library.

SMILES	AHR activator	HSF1 activator	HSF1 inh	GAA850 FXN act	NR0B1 inh
CSc1nnc(NC(=O)c2nc(S(=O)(=O)Cc3cccc(C)c3)ncc2Cl)s1	1	-63	u	-11	-2
CN(C)c1cccc(C(=O)NNC(=O)/C=C/c2cccs2)c1	20	x	x	0	0
Cc1ccc(S(=O)(=O)N2CCOCC2)cc1NC(=O)CSc1nnnn1C	0	3	-6	0	1
COC(=O)c1cn(CCOc2ccc(C)cc2)c2ccccc12	3	100*	45	-3	2
CCC(=O)Nc1cc2nn(-c3ccccc3)nc2cc1Cl	51*	26	7	6	1
COc1ccc(C(=O)NCCSC2CCCCC2)cc1	7	51*	9	8	0
CC(=O)c1c(-c2ccc(Cl)cc2Cl)noc1C	-1	-64	-57*	1	-1
Cc1ccc(-c2nnc(-c3ccccc3)c(N3CCOCC3)n2)cc1	3	11	1	-1	-1
O=C(COc1ccccc1Cl)Nc1ccc(Cl)cn1	2	106*	59	4	2
O=C(NCc1ccccc1CN1CCCC1)c1cc2ccccc2o1	18	x	x	1	-1
CCn1ncc(C(=O)Nc2cccc(Cl)c2)c1C	79*	62*	23	4	3
CCC(C)N1CC23C=CC(O2)C(C(=O)OC)C3C1=O (centres undefined)	-1	3	-3	0	6.7*
C[C@]12c3[nH]c4ccccc4c3CCN1C(=O)C(CC(=O)NCCN1CCOCC1)C[C@@H]2C(=O)N1CCOCC1 (some centres undefined)	0	x	x	0	1
O=C(Nc1ccc2c(c1)CCCN2C(=O)c1ccco1)c1cc([N+](=O)[O-])ccc1Cl	15	74*	65	-8	-3
Cc1onc(-c2ccccc2)c1C(=O)N/N=C/c1cccc(O)c1	27	67*	30	0	-1
C/C(=N\Nc1ccccc1[N+](=O)[O-])c1ccccc1O	38	33	34	5	4.4*
CC1CN(c2nc3ccccc3nc2SCC(=O)Nc2ccc(F)cc2)CC(C)O1 (centres undefined)	37	2	11	-2	0
CCOC(=O)c1c(C)n(C)c2ccc(O)c(CN3CCN(C)CC3)c12	5	56*	29	-1	-1
O=C(O)CCC1(C(=O)O)OCCc2ccccc21 (centres undefined)	1	-75	-67*	-3	0
CC1CN(C(=O)/C=C/c2ccc3c(c2)OCO3)CC(C)O1 (centres undefined)	60*	-1	-6	0	3
Cn1nccc1C(=O)Nc1ccc2c(c1)OCCO2	9	-50	-44	-4	1
O=C(NCCCN1CCOCC1)c1ccc(Cl)cc1[N+](=O)[O-]	3	0	-1	0	4.6*
CC1CCC2(CC1)NC(=O)N(CC(=O)NCc1ccc(F)cc1)C2=O (centres undefined)	0	x	x	1	0
O=C(N/N=C/c1ccncc1)C1C2CCCCCCC21 (centres undefined)	44	7	-3	4	-1
Cc1cnc(C(=O)OCC(=O)c2ccc(Br)s2)cn1	3	-2	-2	0	1
SMILES	AHR activator	HSF1 activator	HSF1 inh	GAA850 FXN act	NR0B1 inh
COc1ccccc1/C=C/C=C1\Oc2c(ccc(O)c2CN(C)C)C1=O	6	7	3	-1	0
CSc1cccc(NC(=O)CCS(=O)(=O)c2cccc3nonc23)c1	6	-11	-9	-1	-1
Cc1ccc(C(=O)Nc2ccc(Cl)cc2C)c(Cl)c1	-6	67*	49	4	1
COc1cccc2cc(-c3nnc(-c4ccccc4)o3)c(=O)oc12	0	-54	-57*	4	4
Cc1c(C(=O)NC2=NCCS2)oc2ccccc12	64*	17	6	3	1
CC(=O)c1c(C)[nH]c(C(=O)Nc2ccc(C)c(C)c2)c1C	-16	10	2	2	2
Cc1cccc2c(N=NC(=O)C(C)n3cnc4ccccc4c3=O)c(O)[nH]c12 (centres undefined)	6	17	12	1	0
C/C(=N\NC(=O)c1ccccc1F)c1cccc(NC(=O)c2ccccc2)c1	-3	-48	-32	2	1
CCC(C)(C)NC(=O)C(c1ccc(OC)cc1)N(C(=O)CCC(=O)Nc1cc(C)on1)c1ccc2c(c1)OCCO2 (centres undefined)	-1	-8	-13	0	1
COc1ccccc1NC(=O)c1cc([N+](=O)[O-])ccc1NCCN1C(=O)CCC1=O	51*	15	12	1	-1
O=C(COC(=O)c1cc(S(=O)(=O)N2CCCC2)ccc1O)Nc1ccccc1Br	0	x	x	1	1
COc1ccc(-c2cc(C(=O)Nc3cccc(Cl)c3)no2)cc1	9	28	14	5	4.2*
Cc1ccc(-c2cc(-c3ccc(F)cc3)n[nH]2)c(O)c1	x	30	26	8	12*
Cc1cc(=O)[nH]c(SCC(=O)NCCC2=CCCCC2)n1	1	-9	-1	2	4.9*
CC1(C)Oc2ccc(C(=O)NC3CC3)cc2N(CC(=O)N2CCOCC2)C1=O	74*	2	0	-1	-1
COC(=O)C(C)Nc1cccc(Br)c1 (centres undefined)	-1	-7	-1	0	0
CC(C)c1ccc(OCC(=O)NC(=S)Nc2ccc3c4c(cccc24)CC3)cc1	3	68*	20	1	0
CC(=O)/C(=C/c1ccccc1)C(=O)Nc1ccccc1C	-2	55*	31	3	-1
CC(NS(=O)(=O)c1ccc2[nH]c(=O)[nH]c2c1)c1ccc(F)cc1 (centres undefined)	x	x	x	-1	3
COc1ccc(Cl)cc1-c1nc(SCC(=O)NC(C)C(C)C)n[nH]1 (centres undefined)	7	-8	-1	-1	7.3*
CNC(=S)N(CCc1c(C)[nH]c2ccc(OC)cc12)Cc1cc(OC)c(OC)c(OC)c1	16	16	-2	-2	1
COc1cccc(NC(=O)COC(=O)c2ccccc2C(=O)N(C)c2ccccc2)c1	1	x	x	0	1
O=C(Nc1cccc(F)c1)c1ccc2c(c1)OCCO2	-9	57*	23	1	0
Cc1ccc(Cc2nnc3n(-c4ccccc4)nc(C(=O)c4ccccc4)n3c2=O)cc1	-1	17	5	-3	7.0*
CC(C)(C)OC(=O)N1CCC(CC2CC(c3cccc(Br)c3)=NO2)(C(=O)O)CC1 (centres undefined)	2	0	2	1	-1
SMILES	AHR activator	HSF1 activator	HSF1 inh	GAA850 FXN act	NR0B1 inh
COc1ccccc1NC(=S)N(Cc1ccco1)Cc1cc2cc(C)cc(C)c2[nH]c1=O	72*	30	10	-2	-1
CCN(CC)c1ccc(/C=C2\SC(=O)N(C(C)C)C2=O)o1	-1	295*	247	14*	x
Cc1ccc(Cn2cc(S(=O)(=O)c3ccc(Cl)cc3)c(=O)c3cc(F)ccc32)cc1	0	79*	41	1	-1
O=C(N/N=C/c1ccc2c(c1)OCO2)c1cccs1	97*	37	18	7	3
Cc1ccc(S(=O)(=O)N2C[C@@H]3[C@H]4CC[C@H](C4)[C@@H]3[C@@H](C)[C@H]2C#N)cc1	x	x	x	2	-1
Cc1ccc(CN2CCNC(=O)C2CC(=O)NCCCn2ncc3ccccc32)o1 (centres undefined)	x	x	x	1	1

Source: PubChem BioAssay (several laboratories)
